Source: PubChem
HepG2 viability: counter-screen for TGF-b inhibitors: cytotoxicity in HepG2 cells | HepG2 CAGA-GFP viability, ATP luminescence, 18 h | hit rate 0.76% among 410,000 | Potency, µM (doses to about 46.1 µM), for the others: at the top dose activity change, negative = cytotoxicity, most hits filed as cytotoxic | AID 588856
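HepG2 CAGA-GFP cells (1000/well, DMEM with 1% FBS) received compound, then TGF-beta at 500 pg/mL final, and were incubated 18 hours at 37 degrees C. Viability was read by CellTiter-Glo luminescence. Media-only wells were set as complete cell-killing and DMSO as no toxicity.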
ATXN2 expr inh: inhibitors of ATXN2 expression; HEK-293 ATXN2-luciferase reporter, luminescence, 24 h; hit rate 0.72% among 360,000; Potency, µM (top dose mostly 57 µM), for the others: at the highest dose activity change, negative = inhibition, actives largely listed as inhibitors; AID 1745845; also: % is scaled to controls: 0 for no effect and ±100 for the full control effect; nearly all actives have a fitted effect of over 55% in size
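qHTS (up to 57 uM final) was run with 24 h compound exposure of reporter cells at 37 °C. Each well was multiplexed: SteadyGlo luminescence measured ATXN2-luciferase expression after a fluorogenic Gly-Phe-AFC viability readout (25 uM final).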
TGFb SMAD3 inh: TGF-b pathway inhibition; hit rate 1.2% among 410,000; Potency, µM (series often up to 46.1 µM), without a hit: top-dose activity, negative = inhibition, actives largely listed as inhibitors; AID 588855; HepG2 CAGA-GFP TGF-b/SMAD3 reporter, GFP fluorescence, 18 h; TGF-beta stimulated, 500 pg/mL final; also: % is scaled to controls: 0 for no effect and ±100 for the full control effect; nearly all actives have a fitted effect of over 65% in size
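Inhibition was scored as loss of TGF-beta-induced (500 pg/mL final, 18 hours, 37 degrees C) GFP in HEPG2 cells carrying a CAGA-GFP reporter, in DMEM with 1% FBS. Well GFP was summed per cell; Activity was normalised to unstimulated and stimulated DMSO wells, then concentration-response fitting.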
S2 tox: reduces viability in counter-screen for ATXN expression inhibitors. AID 651635. hit rate 0.49% among 400,000. Potency, µM (series often up to 56.7 µM), most hits filed as cytotoxic. S2 cells (HEK-293 line with an ATXN2-luciferase reporter) viability, CellTiter-Fluor protease fluorescence, 24 h; also: nearly all actives have a fitted effect of over 40% in size
GLP-1R inv ag: GLP-1 receptor (human) inverse agonism | Potency, µM (top dose mostly 38.3 µM), for the others: top-dose activity change, negative = inhibition, hits mostly inhibitors | HEK293 GLP-1R CRE-luciferase, luminescence, 24 h; GLP-1R form is constitutively active | hit rate 1.6% among 410,000 | AID 624417; also: % is scaled to controls: 0 for no effect and ±100 for the full control effect; nearly all actives have a fitted effect of over 55% in size
Target sequence (P43220 whole entry, looked up): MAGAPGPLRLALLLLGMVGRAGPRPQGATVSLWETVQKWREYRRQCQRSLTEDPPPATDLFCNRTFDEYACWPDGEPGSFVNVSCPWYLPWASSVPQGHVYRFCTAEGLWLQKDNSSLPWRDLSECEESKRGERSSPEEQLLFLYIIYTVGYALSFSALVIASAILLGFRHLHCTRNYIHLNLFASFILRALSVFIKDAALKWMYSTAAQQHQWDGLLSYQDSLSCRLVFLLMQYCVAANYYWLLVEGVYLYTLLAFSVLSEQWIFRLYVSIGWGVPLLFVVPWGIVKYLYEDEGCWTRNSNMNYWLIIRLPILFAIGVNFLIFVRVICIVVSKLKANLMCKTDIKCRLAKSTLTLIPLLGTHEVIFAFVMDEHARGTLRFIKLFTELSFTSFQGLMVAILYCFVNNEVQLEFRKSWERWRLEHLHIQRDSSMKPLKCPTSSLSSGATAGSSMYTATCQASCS
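Seeding at 200 cells/uL, 12 h culture, 24 hr compound treatment, then luciferase reagent and a luminescence read; cells are HEK293 stably expressing a constitutively active GLP-1R plus cAMP-responsive luciferase.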
GLP1R ag: GLP-1 receptor (human) agonism. hit rate 0.007% among 380,000. P43220. HEK293 GLP-1R CRE-luciferase, luminescence, 4-6 h; cells express a hypersensitive GLP-1R form. Potency, µM (series often up to 45.6 µM), without a hit: at the highest dose activation, hits mostly activators. AID 624172; also: % of control where 0% means no effect
Active calls of the source: *; i = inactive; ? = inconclusive; . = no result given; ! = not active in a repeat; [ ] = remark or other dose. Rows were chosen to be rich in hits. Some 3.7% of all compounds tested hit in one or more screens of this group. Calls follow the shape of the dose curve; as a rule, active = well fitted curve in the direction sought with a large enough effect; inconclusive = small, poorly fitted or top-dose-only effect, or another doubt; inactive = no such curve, though single readings can be large; an effect the other way counts as inactive or inconclusive. Potency is read from the fitted curve at half-maximal effect.

SMILES	HepG2 viability	ATXN2 expr inh	TGFb SMAD3 inh	S2 tox	GLP-1R inv ag	GLP1R ag
Cc1ccccc1-c1noc(-c2nnn(-c3ccccc3C)c2N)n1	0.8%	.	5.8%	.	10.2%	.
C=CC[C@]12C=C(OC)C(=O)C(OC)=C1O[C@@H](c1ccc3c(c1)OCO3)[C@H]2C	-19.9%	-13.6%	9.8%	i	7.4%	-4.0%
CC(O)(COc1ccccc1)c1ccc2c(c1)CN(C/C=C/c1ccco1)CCO2 (stereo not drawn)	.	.	.	i	.	.
O=C(CNc1cc([N+](=O)[O-])ccc1NCCO)Nc1cccc(S(=O)(=O)N2CCCCC2)c1	-36.0%	-19.8%	?	i	?	-0.2%
Cc1cccc(NC(=O)CN2C(=O)CCn3nc(-c4cccn4C)cc32)c1C	1.9%	5.7%	-12.2%	i	16.2%	.
O=C(O)c1cccc(NS(=O)(=O)c2ccc3c(c2)C(=O)c2ccccc2C3=O)c1	11.1%	.	1.1%	i	15.8%	-0.7%
Cc1cc([N+](=O)[O-])ccc1NC(=S)NC(=O)Cc1ccccc1	8.6%	3.0%	?	i	?	15.0%
COc1cccc(C(=O)Nc2nc(-c3ccc(S(=O)(=O)N4CCOCC4)cc3)cs2)c1	-1.9%	15.8µM*	7.7%	?	?	-33.6%
CCOc1ccc(NC(=O)c2nn(C)c3c2COc2ccccc2-3)cc1	-15.7%	.	-6.9%	.	-2.8%	.
CCOC(=O)C1(Cc2cccc(OC)c2)CCN(Cc2ccc(C)s2)CC1	-12.7%	-7.9%[11.3 µM]	-23.7%	i	10µM*	3.2%
CCN1CCC(N(Cc2ccc3c(c2)OCO3)C(=O)Nc2ccc(Br)c(C)c2)CC1	-94.5%	25.1µM*	?	?	-25.8%	.
O=S(=O)(c1cccs1)N1CN(Cc2ccco2)c2nc3ccccc3nc21	-3.1%	12.8%	0.0%	i	1.78µM*	22.7%
CCc1oc2ccccc2c1C(=O)c1cc(I)c(O)c(I)c1	.	5.1%	.	i	.	-0.6%
COc1ccc(C(=O)CSc2nnc(CNc3ccc(C)cc3C)n2Cc2ccco2)cc1	0.3%	-28.0%	?	?	0.0%	-0.6%
COc1ccccc1Nc1c2c(nc3ccc(NC(=O)c4ccc(OC)c(OC)c4)cc13)CCCC2	22.4µM*	?	?	25.1µM*	?	-0.7%
COc1ccc2cc(CNc3ccc(C)cc3)c(=O)n(CC(=O)Nc3cccc(Cl)c3C)c2c1	-2.9%	21.2%	1.1%	i	-2.6%	6.6%
O=C(NC1CCN(Cc2ccccc2)C1)c1cnn(-c2ncc3c(n2)-c2ccccc2CC3)c1C1CC1 (stereo not drawn)	.	.	.	i	.	.
CC(C)N(C(=O)CSc1cn(CC(=O)N2CCCCCC2)c2ccccc12)C(C)C	-23.5%	.	12.6µM*	.	?	.
Cc1cccc(C(=O)N[C@H]2CC[C@@H](n3cc(C(=O)N4CCCC4)nn3)CC2)c1	.	.	.	i	.	.
COc1ccc(-c2cc(C(F)(F)F)nc(NCCc3ccccc3)n2)cc1OC	-0.7%	4.2%	-2.5%	i	18.8%	2.3%
O=C(Nc1cccc(-c2csc(Nc3cccc(C(F)(F)F)c3)n2)c1)c1ccccc1	-8.9%	?	?	25.1µM*	2.82µM*	-2.2%
O=C(Nc1ccc(Cl)c([N+](=O)[O-])c1)C(Sc1ccccc1)c1ccccc1 (stereo not drawn)	-51.9%	?	?	?	8.91µM*	-1.0%
CN1CCN(c2ccccc2NC(=O)c2ccc(OCc3ccccc3)cc2)CC1	-47.7%	?	22.1%	i	11.2µM*	13.2%
CCCCc1nn2c(=O)cc(COC(=O)c3ccccc3C)nc2s1	-3.2%	10.1%	-4.8%	i	18.1%	.
Cc1oc(-c2ccccc2NS(C)(=O)=O)nc1CN(C)Cc1ccc(Cl)cc1	.	.	.	i	.	.
SMILES	HepG2 viability	ATXN2 expr inh	TGFb SMAD3 inh	S2 tox	GLP-1R inv ag	GLP1R ag
CC12CCC3C(CCC4CC(O)CCC43C)C1CC(O)C2 (stereo not drawn)	0.6%	-8.9%	12.1%	i	8.1%	13.0%
COC(=O)c1cc(CNC(=O)c2cccc(N(C)C)c2)cc(NC(=O)c2ccccc2Cl)c1	.	.	.	i	.	.
O=C(O)c1ccccc1C(=O)Nc1cccc([N+](=O)[O-])c1	6.4%	.	15.7%	i	-0.8%	-0.2%
CCc1cccc(C)c1NC(=O)CN(C)Cc1cccc(F)c1	-18.5%	-28.3%	9.4%	i	8.91µM*	4.3%
Cc1c(C)n(CCc2ccccc2)c2ncnc(NCCCN(C)C)c12	-19.9%	7.2%	0.0%	i	2µM*	0.5%
COC1CCCN(Cc2cn(C)nc2-c2ccc(Oc3ccccc3)cc2)C1 (stereo not drawn)	-17.9%	-11.4%	-3.0%	i	?	12.4%
C=CCn1c(=O)n(C2OC(CO)C(O)C2O)c2nc(N)[nH]c(=O)c21 (stereo not drawn)	.	.	.	.	.	6.6%
c1ccc(Nc2nc(-c3ccccn3)cs2)cc1	-26.7%	122.5%	-36.0%	i	5.62µM*	11.5%
Cc1ccc(S(=O)(=O)CC(CN2CCOCC2)N2CCOCC2)cc1 (stereo not drawn)	60.5%	-29.4%[11.3 µM]	-12.4%	i	-3.3%	0.7%
COc1ccc(CCNC(=O)c2coc(=O)c(Br)c2)cc1	12.6µM*	?	17.8µM*	.	?	-7.6%
COc1ccccc1S(=O)(=O)c1ccccc1[N+](=O)[O-]	-0.5%	-1.6%	?	i	-7.8%	-1.2%
NS(=O)(=O)c1ccc(NC(=S)N2CCN(Cc3ccc(Cl)c(Cl)c3)CC2)cc1	-15.9%	-31.1%	-24.8%	i	8.91µM*	5.1%
CN1CCN(CCOCCOc2c(Cl)cc(Cl)cc2Cl)CC1	3.8%	-5.4%	2.7%	.	11.2µM*	-3.0%
Cc1[nH]c2ccccc2c1/C=C/c1ccnc2ccccc12	-110.0%	.	12.6µM*	.	.	.
Cc1nnc(N/N=C/c2ccccc2O)n1N	-31.4%	-17.7%[11.3 µM]	?	?	5.7%	-2.9%
COc1cc2c(Nc3ccc(Br)cc3F)ncnc2cc1OCC1CCN(C)CC1	.	30.6µM*!	.	i	.	22.2%
Cc1cccc(OCCCC(=O)O)c1C	-15.7%	-35.3%	0.0%	i	9.7%	-7.6%
Cc1[nH]c2ccccc2c1C1=NNC(=Nc2ccc(F)cc2)SC1	-35.2%	?	?	i	11.2µM*	-1.7%
CCCCOC(=O)c1ccc(NC(=O)Cc2coc3ccc(C(C)C)cc23)cc1	-38.7%	?	11.2µM*	?	7.94µM*	.
